Compound activity deposited in PubChem BioAssay by SRMLSC.
This is a sample that favours compounds with a hit; in the whole collection about 6.5% have one here.
NADH enzymes: inhibitors of PK/LDH coupling enzymes, profiling panel, artefact control, biochemical, MLSMR library; coupled PK/LDH NADH assays, four targets; IC50, µM (titrated, usually from 10 µM), for inactives: at the highest dose inhibition; actives 0.02% (n = 65,000); AID 774, 2007;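 active = single-dose screening hits from any of four coupled enzyme assays that gave an IC50 when retested across doses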;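 note: the DPM-DC format reads NADH fluorescence rather than 340 nm absorbance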
Spn DPM-DC inh: S. pneumoniae DPM-DC inhibitors, primary screen, biochemical, PK/LDH-coupled NADH fluorescence; purified DPM-DC; diphosphomevalonate decarboxylase (Streptococcus pneumoniae D39); actives 0.49% (n = 65,000); calls only at 10 µM;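 active = the 320 compounds with the highest percent inhibition in the single-dose primary screen, excluding strongly autofluorescent ones, cut at about 32% in these data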;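 note: kinetic rate of NADH fluorescence loss reporting ADP formed by the decarboxylase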
Spn PMK inh: S. pneumoniae PMK inhibitors, primary screen, biochemical, mevalonate pathway, pilot trial included; phosphomevalonate kinase (Streptococcus pneumoniae D39); purified PMK, PK/LDH-coupled NADH absorbance 340 nm; inhibition, % at 10 µM; actives 0.49% (n = 65,000);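 active = top-ranked compounds by inhibition in the single 10 µM screen, taking a fixed number of the strongest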;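 note: 0% = full reaction with DMSO carrier and 100% = background rate without enzyme reaction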
MK inhibit: S. pneumoniae MK inhibitors, primary screen, biochemical, PK/LDH-coupled NADH absorbance; mevalonate kinase [Streptococcus pneumoniae D39]; actives 0.48% (n = 65,000); AID 555, 2006; inhibition, % at 10 µM; purified MK, PK/LDH-coupled NADH absorbance 340 nm;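 active = ranked among the strongest by inhibition in the single 10 µM screen, a fixed top-ranked set picked for dose follow-up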
Abs 340nm: compound light absorbance at 340 nm, profiling panel, artefact control, biochemical, MLSMR library, data from PS, PMK, MK assays; compound absorbance at 340 nm, fold over control; fold change at 10 µM; 65,000 tested, under 10 active;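 active = at 10 µM dose, initial 340 nm absorbance at least 2 fold that of control wells; inactive = change under 2 fold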;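 note: initial absorbance extrapolated from kinetic A340 decline of NADH oxidation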
Fluor 339 460: intrinsic fluorescence of library compounds, ex339/em460 – biochemical, MLSMR library, data from DPM-DC assay, artefact control, profiling panel | actives 5.5% (n = 65,000) | compound autofluorescence, ex339/em460 nm, NADH buffer; stronger effect = higher value; 1 = no-compound wells, NADH background | fluorescence fold increase at 10 µM | AID 709, 2007;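 active = at 10 µM, mean starting fluorescence two-fold or more over control wells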;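 note: signal is the first read of a kinetic run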
An asterisk follows results filed as active; i = inactive; . = no result given; + = active, no number.

SMILES | NADH enzymes | Spn DPM-DC inh | Spn PMK inh | MK inhibit | Abs 340nm | Fluor 339 460
CC1CCCCC1NS(=O)(=O)c1ccc(S(=O)(=O)NCc2ccncc2)cc1 (stereo not drawn) | 10% | i | 16 | 13 | 0.95 | 1.1
CCCCCC/C(=N/O)c1ccccn1 | 8% | i | 14 | 10 | 0.98 | 1.1
COc1ccc(CN2CCN(C(=O)c3cc(OC)c(OC)c(OC)c3)CC2)cc1OC | 21% | i | 0 | 62* | 1.1 | 1.1
COc1cc(C(=O)N(Cc2cc3ccccc3[nH]c2=O)CC2CCCO2)cc(OC)c1OC (stereo not drawn) | 9% | i | 14 | 9 | 1 | 1.3
COc1ccc(N(CC(=O)NC2CCCC2)C(=O)CCC(=O)Nc2cc(C)on2)c(OC)c1 | 5% | i | 6 | 8 | 1 | 1.1
Cn1nc(-c2ccc(Cl)cc2)c2cc(C(=O)NC3CC3)sc21 | 3% | . | 6 | 0 | 1.1 | 2.1*
Cc1ccc(-c2cc(C(F)(F)F)c(C#N)c(SCCC#N)n2)o1 | 5% | . | 2 | 8 | 1.1 | 3.7*
CCOC(=O)C1=C(C)NC(=O)NC1/C(C)=C/c1ccccc1 (stereo not drawn) | 14% | i | 38* | 0 | 1 | 1.1
Cc1ccc2nc(NCCO)nc(-c3ccccc3)c2c1 | 17% | . | 18 | 15 | 1 | 5*
O=C(Nc1ccc2nsnc2c1)c1cccs1 | 4% | i | 2 | 8 | 1 | 1.3
CC1(C)CC(=O)C2=C(C1)NC(Nc1nc3ccccc3o1)=NC21CCCCC1 | 4% | i | 1 | 3 | 1.1 | 2.4*
Cc1ccc(C2C3=C(CC(C)(C)CC3=O)Nc3n[nH]c(C)c32)cc1 (stereo not drawn) | 7% | . | 12 | 1 | 1.1 | 4.9*
COC(=O)c1cnn2c(C(F)(F)F)cc(-c3ccc(F)cc3)nc12 | 12% | . | 9 | 14 | 1.1 | 3.3*
Cc1cc(OCc2nn[nH]n2)c2c(-c3ccccc3)cc(=O)oc2c1 | 2% | i | 0 | 5 | 1.1 | 2*
CCOC(=O)c1cnc(SCC)[nH]c1=O | 4% | i | 13 | 11 | 1.1 | 1
O=C(Cn1ncc2c1-c1ccccc1OC2)N1CCN(c2ccccn2)CC1 | 1% | i | 0 | 2 | 0.98 | 1.1
Cn1c(=O)c2c(nc(N3CCCCCC3)n2Cc2cccc3ccccc23)n(C)c1=O | 4% | i | 0 | 13 | 1 | 1
COc1ccc2nc(C)cc(N3CCOCC3)c2c1 | 3% | i | 3 | 10 | 1 | 1
COCCCN1C(=O)C(O)=C(C(=O)c2ccco2)C1c1ccccc1 (stereo not drawn) | 5% | i | 15 | 0 | 1.1 | 1.1
CCOC(=O)c1[nH]c2ccc(F)cc2c1NC(=O)CN1CCN(C/C=C/c2ccccc2)CC1 | 8% | i | 11 | 9 | 1 | 2.6*
CC1=C(C(=O)OC(C)C)C(c2cccnc2)C2=C(CCCC2=O)N1 (stereo not drawn) | 4% | . | 0 | 7 | 1.1 | 2.2*
CN(C)S(=O)(=O)c1cccc(-c2cn3ccccc3n2)c1 | 2% | i | 6 | 0 | 1 | 1.8
O=P(C1=C(N2CCOCC2)/C(=C\c2ccccc2)CC1)(N1CCOCC1)N1CCOCC1 | 8% | i | 16 | 1 | 1.1 | 1.2
COC(=O)c1ccccc1NC(=O)N1CSC[C@H]1C(=O)OC | 9% | i | 14 | 5 | 1 | 1
CCOC(=O)c1cc(S(=O)(=O)NC2CCN(C(=O)OCC)CC2)cn1C | 4% | i | 12 | 0 | 1 | 1.1
O=C(COc1ccccc1)Nc1nnc(-c2ccccc2)o1 | 6% | i | 3 | 9 | 1 | 1.1
Cc1cccc(C)c1OCCCCc1c(C)n[nH]c1C | 4% | i | 0 | 12 | 1 | 1.1
O=C(NC1CCCCC1)c1cnn2c(C(F)(F)F)cc(-c3ccco3)nc12 | 12% | i | 14 | 0 | 1.1 | 2.5*
